Among the data in PubChem BioAssay (EPA / NIEHS) are outcome and AC50 values, retold here.

“And” between values parts separate entries of the source, which are not always exact repeats. Equal values may be shown once. Records with an inconclusive call do not appear. Some compounds were tested as several samples or in several runs, with calls that do not always agree. The source made the active and inactive calls. Rule for the calls: active = hit-call score of the fitted dose curve at least 0.9, where 1 is the maximum; inconclusive = response in the unintended direction; inactive = score below 0.9.

Usually AC50 stands for the midpoint of the concentration-response curve, whichever way the signal moves.

Chain of Estrogen receptor beta (Homo sapiens) (Q92731 whole entry, looked up, the tested form may be a part): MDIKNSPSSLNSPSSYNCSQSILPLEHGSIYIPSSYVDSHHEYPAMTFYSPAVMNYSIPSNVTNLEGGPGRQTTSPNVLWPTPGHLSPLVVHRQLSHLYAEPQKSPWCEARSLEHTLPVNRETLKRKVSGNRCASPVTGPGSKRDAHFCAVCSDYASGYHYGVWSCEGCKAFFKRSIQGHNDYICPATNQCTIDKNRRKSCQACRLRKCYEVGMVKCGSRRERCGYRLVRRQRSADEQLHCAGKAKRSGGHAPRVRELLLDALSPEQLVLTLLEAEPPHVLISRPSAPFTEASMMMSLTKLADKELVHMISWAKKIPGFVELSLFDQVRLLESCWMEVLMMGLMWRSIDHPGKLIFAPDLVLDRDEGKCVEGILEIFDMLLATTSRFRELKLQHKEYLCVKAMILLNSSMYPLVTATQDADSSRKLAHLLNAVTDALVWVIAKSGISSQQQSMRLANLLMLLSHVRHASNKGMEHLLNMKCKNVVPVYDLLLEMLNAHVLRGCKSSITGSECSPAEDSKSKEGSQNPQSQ
Chain of Retinoic acid receptor alpha (Homo sapiens) (P10276 whole entry, looked up): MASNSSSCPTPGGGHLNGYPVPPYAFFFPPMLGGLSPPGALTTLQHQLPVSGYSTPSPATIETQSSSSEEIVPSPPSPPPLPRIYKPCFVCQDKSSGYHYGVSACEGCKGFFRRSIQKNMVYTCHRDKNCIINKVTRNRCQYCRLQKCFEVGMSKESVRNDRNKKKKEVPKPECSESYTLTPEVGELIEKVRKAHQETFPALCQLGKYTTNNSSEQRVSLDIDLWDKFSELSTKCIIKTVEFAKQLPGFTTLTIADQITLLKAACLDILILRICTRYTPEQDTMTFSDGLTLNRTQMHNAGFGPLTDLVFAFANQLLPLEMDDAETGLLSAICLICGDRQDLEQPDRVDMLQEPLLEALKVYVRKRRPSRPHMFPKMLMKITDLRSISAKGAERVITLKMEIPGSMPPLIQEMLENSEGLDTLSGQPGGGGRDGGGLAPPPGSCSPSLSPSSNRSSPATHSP
Chain of human Peroxisome Proliferator-activated Receptor alpha (PPARa), PPARA (gene 5465) (Q07869 whole entry, looked up): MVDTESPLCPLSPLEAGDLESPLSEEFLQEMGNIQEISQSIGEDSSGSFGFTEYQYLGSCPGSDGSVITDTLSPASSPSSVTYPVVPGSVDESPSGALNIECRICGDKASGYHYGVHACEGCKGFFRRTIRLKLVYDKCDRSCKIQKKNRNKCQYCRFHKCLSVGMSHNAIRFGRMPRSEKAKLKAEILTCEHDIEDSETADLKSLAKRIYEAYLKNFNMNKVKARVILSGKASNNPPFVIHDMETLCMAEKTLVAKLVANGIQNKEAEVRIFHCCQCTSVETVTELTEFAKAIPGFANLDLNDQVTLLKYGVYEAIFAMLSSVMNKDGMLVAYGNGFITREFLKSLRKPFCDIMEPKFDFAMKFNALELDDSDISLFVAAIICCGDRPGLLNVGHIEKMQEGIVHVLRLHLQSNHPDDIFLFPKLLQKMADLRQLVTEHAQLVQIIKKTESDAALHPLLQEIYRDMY

In the first test the target is Estrogen receptor beta (Homo sapiens) (UniProt Q92731). As to the kind of experiment: OT_ER_ERbERb_0480: Odyssey Thera (OT) 8-hour HEK293T Protein-Complementation Assay for Estrogen Receptor-beta/-beta Homodimer (AID 2283357).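 Note: active means signal gain over DMSO baseline.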 An outline of the steps:
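Homodimerization of ER-beta LBD measured by protein-fragment complementation in HEK293T; 8 h dosing; fixed, Draq5 counterstain; fluorescence intensity gain over DMSO baseline, positive fitting direction; laser scanning cytometry.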
Turning to `Cc1oc(-c2ccccc2)nc1CCOc1ccc(C[C@H](Nc2ccccc2C(=O)c2ccccc2)C(=O)O)cc1`, the call was inactive. `CCCCCCCC(=O)O`: the concentration at half-maximal activity (AC50) was 50 µM (active). `CCCCC(CC)COC(=O)CCCCC(=O)OCC(CC)CCCC` (stereo not drawn): the outcome was inactive. Still for that read-out and setting: the value for `CCc1ccc(CCOc2ccc(CC3SC(=O)NC3=O)cc2)nc1` (stereo not drawn) was “inactive”.

Take `CC(C)(C)c1cc(C(C)(C)C)c(O)c(C(C)(C)C)c1`: the concentration at half-maximal activity (AC50) is 29.3 µM (active). As for `ClC1=C(Cl)C(Cl)(Cl)C(Cl)=C1Cl`, the compound was called inactive. Still for that read-out and setting: as for `Nc1cccc2c(N)cccc12`, the entry is “inactive”; as for `Oc1cc2ccccc2c2ccccc12`, “inactive”; as for `NC(=O)N1C(=O)C(C(=O)c2cc(Cl)cs2)c2cc(F)c(Cl)cc21` (stereo not drawn), “inactive”. The same measure, in the same setting: the value for `CC[C@H](C)[C@@H](C(=O)O)n1sc2ccccc2c1=O` was “inactive”. Same read-out and setting: the value for `CC(C)(C)c1ccc(O)c(C(C)(C)C)c1` was “inactive”. `CCN(CC)CCNc1ccc(CNC=O)c2sc3ccc(OC)cc3c(=O)c12`: the compound was classed as inactive. For the compound `NC(=O)N(O)[C@@H]1C=C[C@H](Oc2cccc(Oc3ccc(F)cc3)c2)C1`, the AC50 is 50 µM (active).

A further test addresses Retinoic acid receptor alpha (Homo sapiens) (UniProt P10276). The experiment in a line: NVS_NR_hRAR_Antagonist: NovaScreen (NVS) Nuclear Receptor Binding Assay for human Retinoic Acid Alpha Receptor Antagonism (RAR) (AID 2283358). An outline of the steps: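 Read-out: time-resolved FRET binding signal, 2 h post-dose, cell-free extracted protein. Antagonism scored as signal loss versus DMSO negative control. Primary single-concentration screen at 25 uM in duplicate; concentration series for actives.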
On to `CCCCCCCCCCCCCC[N+](C)(C)C`, for which the concentration at half-maximal activity (AC50) was 28.3 µM (active). For the compound `CC1=C(/C=C/C(C)=C/C=C/C(C)=C/C(=O)O)C(C)(C)CCC1`, the compound was called inactive. On the same count and under the same terms, as for `CC(C)CCCCCCOC(=O)CCCCC(=O)OCCCCCCC(C)C`, the entry is “inactive”.

A further test concerns the target human Peroxisome Proliferator-activated Receptor alpha (PPARa), PPARA (gene 5465) (UniProt Q07869). The experiment in a line: NVS_NR_hPPARa: NovaScreen (NVS) Nuclear Receptor Binding Assay for human Peroxisome Proliferator-activated Receptor alpha (PPARa) (AID 2283359).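 Note: activity means loss of TR-FRET signal versus DMSO baseline.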 An outline of the steps: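 TR-FRET signal measured at 1 h post-dosing; loss-of-signal versus DMSO negative control taken as activity. Extracted gene-protein, cell-free format. Initial single-point duplicates at 25 uM, then concentration-response retests.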
Regarding `CCC(=C(c1ccc(O)cc1)c1ccc(OCCN(C)C)cc1)c1ccccc1`, the call was inactive. Still for that read-out and setting: the value for `Cc1cc(C)c(O)c(C)c1` was “inactive”; that for `CC[C@H](c1ccc(O)cc1)[C@@H](CC)c1ccc(O)cc1` was “inactive”. For `CCCCCCCC(=O)O`, the AC50 was 4.38 µM (active). For the compound `CCc1ccc(CCOc2ccc(CC3SC(=O)NC3=O)cc2)nc1` (stereo not drawn), the compound was called inactive. Take `CC(C)(C)c1cc(C(C)(C)C)c(O)c(C(C)(C)C)c1`: the compound was classed as inactive. Still for that read-out and setting: the value for `CC1=C(/C=C/C(C)=C/C=C/C(C)=C/C(=O)O)C(C)(C)CCC1` was “inactive”. The same measure, in the same setting: as for `NC(=O)N1C(=O)C(C(=O)c2cc(Cl)cs2)c2cc(F)c(Cl)cc21` (stereo not drawn), the entry is “inactive”. `CC#C[C@]1(O)CC[C@H]2[C@@H]3CCC4=CC(=O)CCC4=C3[C@@H](c3ccc(N(C)C)cc3)C[C@@]21C`: the AC50 was 41.9 µM (active) and the result was inactive. On to `CC(C)(C)c1ccc(O)c(C(C)(C)C)c1`, for which the compound was classed as inactive.

For the next test, the target named is Retinoic acid receptor alpha (Homo sapiens) (UniProt P10276). The experiment in a line: NVS_NR_hRARa_Agonist: NovaScreen (NVS) Nuclear Receptor Binding Assay for human Retinoic Acid Alpha Receptor Agonism (RAR) (AID 2283361). An outline of the steps:
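TR-FRET signal, 2 h post-dosing; cell-free extracted protein; DMSO = baseline, positive fitting direction; 25 uM single-point duplicate, then concentration series for actives.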
Turning to `CCCCC(CC)COC(=O)CCCCC(=O)OCC(CC)CCCC` (stereo not drawn), the compound was called inactive. With `Nc1cccc2c(N)cccc12`, the half-maximal activity concentration (AC50) was 20.5 µM (active). Turning to `O=c1c(-c2ccc(O)cc2)coc2cc(O)ccc12`, the AC50 was 1.06 µM (active) and 6.6 µM (active); the result was inactive. As to `CCN(CC)CCNc1ccc(CNC=O)c2sc3ccc(OC)cc3c(=O)c12`, the AC50 was 8.9 µM (active). As for `CC(C)CCCCCCOC(=O)CCCCC(=O)OCCCCCCC(C)C`, the call was inactive.
